In the library only some 2.4% were active in any assay of this set; here they are far more common.
D2 ag-1: agonists of human D2 dopamine receptor | HEK293 T-REx D2 cells, calcium flux agonist mode | activation, % at 2 µM | 340,000 tested, 0.53% active | AID 485358;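 active = activation over 3 SD above normal in the single-dose calcium agonist read, cut at about 30% in these data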
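Calcium-flux readout, 1 cycle/sec over 180 s following compound pin transfer, in inducible HEK293 Trex D2 cells (force-coupled); dopamine controls included. Positive calcium responses during this window marked compounds as potential agonists.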
D2 antagonist: antagonists of human D2 dopamine receptor | P14416 | HEK293 TREx D2 cells, calcium flux, dopamine EC80 | inhibition, % at 10 µM | 340,000 tested, 2% active | AID 485344; in the data active = inhibition above about 30%; inactive = below that, where a call was filed
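Compounds are added to dye-loaded, induced HEK293 T-REx cells coupled to calcium release via D2; after a 3 min kinetic read an EC80 dopamine stimulus is given and fluorescence is recorded for 3 more min.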
D2 ag-2: agonists of human D2 dopamine receptor (beta-arrestin); P14416; DiscoveRx PathHunter D2 beta-arrestin, luminescence, 90 min; 100% = 57 uM dopamine signal; activation, % (no concentration beside the values); 360,000 tested, 0.084% active; in the data active = activation above about 40%; inconclusive = between about 15% and that limit
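Agonist mode: compounds alone added to overnight-plated D2 PathHunter cells for 90 min at 37 C, with 57 uM final dopamine (EC100) defining full response. Beta-arrestin recruitment detected by chemiluminescent reagent, read after 1 h at ambient temperature.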
D2 PAM-1: positive allosteric modulators of human D2 dopamine receptor | potentiation, % (no concentration beside the values) | P14416 | 360,000 tested, 0.23% active | AID 624464 | DiscoveRx D2 beta-arrestin cells, luminescence, 90 min; 100% = 57 uM dopamine signal; in the data active = potentiation above about 50%; inconclusive = mostly about 30% to 49%
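PathHunter beta-arrestin assay in DiscoveRx D2 cells. Compounds were added with an EC20 of dopamine (50 nM final) for 90 min at 37 deg C. Luminescence was read 1 h after detection reagent, with 57 uM dopamine as the EC100 control.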
D2 PAM-2: D2 dopamine receptor (human) potentiation. P14416. 340,000 tested, 0.34% active. potentiation, % at 10 µM. HEK293 T-REx D2, calcium flux, EC20 dopamine potentiation;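 active = potentiation over 3 SD above the plate norm, cut at about 30% in these data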
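Tetracycline-induced HEK293 T-REx cells force-coupled to calcium signalling expressed D2; compounds were pin-added after a 10 s baseline, read kinetically 180 s, then an EC20 dopamine challenge followed with a further 180 s calcium read.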
D3 arrestin ag: confirmation of human D3 dopamine receptor agonists, beta-arrestin; shares compounds with D2 ag-1; DiscoveRx D3 beta-arrestin cells, luminescence, 90 min; Potency, µM (series often up to 76.9 µM), most hits filed as activators; 2,300 tested, 4% active; AID 720506; note: nearly all actives have a fitted effect of over 70% in size
Target sequence (P35462 whole entry, looked up): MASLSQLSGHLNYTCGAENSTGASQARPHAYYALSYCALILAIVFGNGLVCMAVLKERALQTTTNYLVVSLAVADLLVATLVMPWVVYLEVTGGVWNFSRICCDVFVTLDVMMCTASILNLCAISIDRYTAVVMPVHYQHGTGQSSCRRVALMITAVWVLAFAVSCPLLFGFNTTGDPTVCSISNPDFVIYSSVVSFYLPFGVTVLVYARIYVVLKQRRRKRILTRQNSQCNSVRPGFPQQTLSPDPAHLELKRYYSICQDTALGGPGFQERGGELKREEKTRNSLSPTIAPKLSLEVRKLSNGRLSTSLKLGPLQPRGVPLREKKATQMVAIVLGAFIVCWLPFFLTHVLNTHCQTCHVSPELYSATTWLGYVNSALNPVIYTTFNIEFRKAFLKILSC
D2 ag-3: counter-screen for D3 agonists: human D2 dopamine receptor agonism | shares compounds with D2 ag-1 | DiscoveRx PathHunter D2 beta-arrestin, luminescence, 90 min; response scale: percent relative to full dopamine signal | Potency, µM (doses to about 76.9 µM), actives largely listed as activators | 2,300 tested, 5.9% active | AID 720507; note: nearly all actives have a fitted effect of over 70% in size
Of the large screens only hits and unclear results are named; the others gave an inactive call (follow-up assays come after a bar, where shown). Unless noted, calls come from the whole dose curve; as a rule, active = well fitted activation curve with a large enough effect; inconclusive = small, poorly fitted or top-dose-only effect; inactive = flat fitted curve, though single readings scatter.

Cc1ccc(NS(=O)(=O)c2cccc(C(=O)NC3CCN(Cc4ccccc4)CC3)c2)c(C)c1	none (no result: D2 ag-1, D2 antagonist, D2 PAM-2)
Cc1ccc(CCNC(=O)CN2CCN(Cc3ccc(Cl)cc3)C2=O)cc1	none (no result: D2 antagonist, D2 ag-2, D2 PAM-1)
CN(C(=O)c1ccc(NC(=O)Cc2cccc(NC(=O)C3CCN(C(=O)C4CC4)CC3)c2)cc1)C1CCCC1	none | D3 arrestin ag inactive | D2 ag-3 inactive
CC(=O)N1CCC2(CC1)C(C#N)=C(N)Oc1c2sc2nc(C)cc(C)c12	none
CCCn1c(SCC(=O)c2ccc3c(c2)NC(=O)CO3)nc2ccccc21	none | D3 arrestin ag inactive | D2 ag-3 inactive
Cc1ccccc1-n1c(SC(C)C(=O)NCC2CCCO2)nnc1-c1ccncc1 (centres undefined)	none (no result: D2 ag-1, D2 antagonist, D2 PAM-2)
CCOc1cc(C#N)c(-n2nnc3c(sc4nc(C)cc(C)c43)c2=O)cc1OCC	none (no result: D2 antagonist, D2 ag-2, D2 PAM-1, D2 PAM-2)
CCC(C)NC(=O)C1CCN(CCCc2ccccc2)CC1 (centres undefined)	D2 ag-1 50.8 | D3 arrestin ag inactive | D2 ag-3 inactive
Cc1ccc(NC(=O)Cn2c(-c3cncs3)nc3ccccc32)c(Br)c1	none (no result: D2 antagonist, D2 ag-2, D2 PAM-1)
O=C(N1CCCCCC1)N1CCN(S(=O)(=O)c2ccccc2)CC1	none
CCN1CCN(c2ccc(S(=O)(=O)N3CCOCC3)cc2NC(=O)C(C)Oc2ccc(F)cc2)CC1 (centres undefined)	none | D3 arrestin ag inactive | D2 ag-3 inactive
CC(=O)Nc1ccc(NC(=O)CCS(=O)(=O)c2ccc3c(c2)oc(=O)n3C)cc1	none
O=[N+]([O-])c1cc([N+](=O)[O-])c2n[nH]c(-c3ccccc3)c2c1	none
COc1ccccc1CC(NC(C)=O)C(=O)N1CCN(C(=O)c2cccs2)CC1 (centres undefined)	none
CC(CCc1ccc(O)cc1)N(C)CCc1ccccc1 (centres undefined)	D2 ag-1 38.7, D2 antagonist 90.7 | D3 arrestin ag inactive | D2 ag-3 inactive
Cc1cc2nc(C3CCN(CC4COc5ccccc5O4)CC3)[nH]c2cc1C (centres undefined)	D2 ag-1 46.9 | D3 arrestin ag inactive | D2 ag-3 inconclusive
CCN(CC)c1ccc2cc(C(N)=O)c(=N)oc2c1	D2 ag-1 44 | D3 arrestin ag inactive | D2 ag-3 inactive
Cc1ccc(CNC(=O)c2cccn2-c2nnc(N3CCCCC3)s2)cc1	none (no result: D2 antagonist, D2 ag-2, D2 PAM-1)
CCOc1ccc(N(C(=O)c2snc(C(N)=O)c2N)C(C)C(=O)NC2CCCCC2)cc1 (centres undefined)	none (no result: D2 PAM-2)
CN(C)S(=O)(=O)c1cccc(NC(=S)NNC(=O)c2cc3ccccc3cc2O)c1	D2 ag-1 72, D2 antagonist 56 | D3 arrestin ag inactive | D2 ag-3 inactive
COc1ccccc1N1CCN(C(CNS(=O)(=O)c2ccccc2)c2ccccc2)CC1 (centres undefined)	none | D3 arrestin ag inactive | D2 ag-3 inactive
COc1ccc(-c2sc(Nc3ccccc3)n[n+]2-c2ccc(F)cc2)cc1Br	none
Cc1cccc(Cn2c(COc3ccccc3)nc3ccccc32)c1	none (no result: D2 antagonist, D2 ag-2, D2 PAM-1)
Cc1ccc(-c2csc(NC(=O)C[n+]3cc(-c4ccccc4)n4c3CCC4)n2)cc1	D2 ag-1 77.1, D2 antagonist 63.8 | D3 arrestin ag inactive | D2 ag-3 inactive
COC(=O)c1ccccc1NC(=O)c1ncoc1-c1ccco1	none (no result: D2 antagonist, D2 ag-2, D2 PAM-1)
O=C(CCCCn1c(=O)c2ccccc2n(Cc2cccc(Cl)c2)c1=O)NCc1ccc2c(c1)OCO2	none (no result: D2 antagonist, D2 ag-2, D2 PAM-1)
COC(=O)Cn1c2ccc(F)cc2c2nc(C)sc21	D2 ag-1 38 | D3 arrestin ag inactive | D2 ag-3 inactive
CCOC(=O)c1ccccc1NC(=O)NC(C)c1c(-n2cccc2)sc(C)c1C (centres undefined)	none (no result: D2 antagonist, D2 ag-2, D2 PAM-1)
COc1ccc(Nc2c(-c3cc(Br)ccc3O)nc3ncccn23)cc1OC	none (no result: D2 antagonist, D2 ag-2, D2 PAM-1)
